The target in test [1] is Nucleoli Translocation, AR (gene 367) (UniProt P10275). The experiment in a line: UPITT_HCI_U2OS_AR_TIF2_Nucleoli_Agonist: University of Pittsburgh U2OS Androgen Receptor-Transcriptional Intermediary Factor 2 (AR-TIF2) Agonism High Content Imaging Assay for Nucleoli Translocation (AID 2283998; active = hit-call score of the fitted dose curve at least 0.9, where 1 is the maximum). An outline of the steps:
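Readout is red (AR-RFP) fluorescence localized to nucleoli, measured by high-content imaging and analysed for increase relative to DMSO. Compound series spanned 0.195 to 50 uM final in 0.5% DMSO.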

Test [2] deals with Ratio of Nucleoli Translocation and Cytoplasm, AR (gene 367) (UniProt P10275). The test can be described thus: UPITT_HCI_U2OS_AR_TIF2_Nucleoli_Cytoplasm_Ratio_Antagonist: University of Pittsburgh U2OS Androgen Receptor-Transcriptional Intermediary Factor 2 (AR-TIF2) Antagonism High Content Imaging Assay for Ratio of Nucleoli Translocation and Cytoplasm (AID 2283999; active = hit-call score of the fitted dose curve at least 0.9, where 1 is the maximum;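 note: antagonists lower the DHT-driven ratio of nucleolar to cytoplasmic red signal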). The procedure, abridged: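 U2OS cells co-expressing RFP-tagged human AR and GFP-tagged TIF2, antagonist mode with DHT as baseline. Nucleolar-to-cytoplasmic red fluorescence ratio imaged by high-content microscopy; final compound 20 uM (0.2% DMSO) primary, 0.195–50 uM (0.5% DMSO) concentration-response.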

Test [3] shares this target. The test can be described thus: UPITT_HCI_U2OS_AR_TIF2_Nucleoli_Cytoplasm_Ratio_Agonist: University of Pittsburgh U2OS Androgen Receptor-Transcriptional Intermediary Factor 2 (AR-TIF2) Agonism High Content Imaging Assay for Ratio of Nucleoli Translocation and Cytoplasm (AID 2284000; active = hit-call score of the fitted dose curve at least 0.9, where 1 is the maximum;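 note: hits raise the red nucleolar to cytoplasm ratio above vehicle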). An outline of the steps:
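U2OS cells expressing RFP-tagged human AR and GFP-tagged TIF2; high-content imaging ratio of nucleolar to cytoplasmic red fluorescence, fitted as gain of signal vs DMSO. Single point at 20 uM final (0.2% DMSO); concentration-response 0.195-50 uM final (0.5% DMSO).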

Test [4] addresses Sodium channel protein type 1 subunit alpha (Rattus norvegicus) (UniProt P04774). The test can be described thus: NVS_IC_rNaCh_site2: NovaScreen (NVS) Ion Channel Assay for rat Sodium Channel, Site 2 (NaCh) (AID 2283322; active = hit-call score of the fitted dose curve at least 0.9, where 1 is the maximum;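 note: hit means loss of radioligand binding signal relative to DMSO so AC50 marks displacement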). The procedure, abridged:
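Membranes: rat forebrain. Format: competitive radioligand displacement, filter separation, scintillation readout, 1 h exposure. Primary screen in duplicate at 25 uM; actives retested in concentration series.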

Test [5] concerns the target guinea pig Sigma Receptor, Non-selective Binding, SIGMAR1 (gene 100135589) (UniProt Q60492). The experiment in a line: NVS_OR_gSIGMA_NonSelective: NovaScreen (NVS) Nuclear Receptor Binding Assay for guinea pig Sigma Receptor, Non-selective Binding (AID 2283367; active = hit-call score of the fitted dose curve at least 0.9, where 1 is the maximum). The procedure, abridged:
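Radioligand displacement on guinea pig brain membranes, read by filter-based scintillation counting 1 h after dosing. Loss of signal versus DMSO; initial duplicate single-point screen at 25 uM, actives followed in concentration series.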

Test [6] is described as follows: IUF_NPC1b_proliferation_BrdU_72hr: Leibniz Research Institute for Environmental Medicine (IUF) 72-hour Neural Progenitor Cell Bromodeoxyuridine (BrdU) Proliferation Assay (NPC1b) (AID 2284207). An outline of the steps:
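BrdU luminescence ELISA quantified DNA synthesis over the last 16 h of a 72 h exposure, fitted against DMSO. Primary hNPC spheres from gestational week 16-19 cortex grown with EGF/FGF at 37C, pH 7.2-7.6.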

Test [7] is described as follows: IUF_NPC1a_proliferation_area_72hr: Leibniz Research Institute for Environmental Medicine (IUF) 72-hour Neural Progenitor Cell Proliferation Area Assay (NPC1a) (AID 2284208). The procedure, abridged:
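Spheres of 0.3 mm are plated singly in growth-factor medium and exposed from day 0. After three days at 37C and 5% CO2, sphere area is measured by phase contrast imaging, with activity referenced to DMSO.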

Test [8] is described as follows: IUF_NPC1_viability_72hr: Viability Assessment at 72 hours in the Leibniz Research Institute for Environmental Medicine (IUF) Neural Progenitor Cell Proliferation Assay (NPC1) (AID 2284209). The procedure, abridged: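 Single spheres (0.25-0.35 mm) of human fetal cortex-derived neural progenitor cells were grown in proliferation medium with EGF and FGF at 37C and 5% CO2. They were exposed for 72 h without renewal, and viability was read by alamar blue resorufin fluorescence.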

The nature of test [9]: IUF_NPC2c_oligodendrocyte_migration_120hr: Leibniz Research Institute for Environmental Medicine (IUF) 120-hour Neural Progenitor Cell Migration Assay for Oligodendrocyte Migration (NPC2c) (AID 2284297). The procedure, abridged: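 Read-out is the mean distance of O4-positive oligodendrocytes from the sphere core edge at 120 h, normalized to radial glia migration and fitted in the gain direction against DMSO. Spheres of primary human neural progenitors differentiated on laminin under continuous compound exposure.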

Test [10] in a line: IUF_NPC2a_radial_glia_migration_120hr: Leibniz Research Institute for Environmental Medicine (IUF) 120-hour Neural Progenitor Cell Migration Assay for Radial Glia Migration (NPC2a) (AID 2284298). The procedure, abridged: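 Readout: distance in um from sphere core edge to migration-area edge, derived from Hoechst nuclei density with a threshold-defined polynomial boundary. Spheres: hNPC, GW 16-19, 0.3 mm, on PDL/laminin; exposure 5 days; DMSO is baseline.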

Test [11] can be described thus: IUF_NPC2a_radial_glia_migration_72hr: Leibniz Research Institute for Environmental Medicine (IUF) 72-hour Neural Progenitor Cell Migration Assay for Radial Glia Migration (NPC2a) (AID 2284299). The procedure, abridged: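 Human fetal neural progenitor spheres (0.3 mm) plated on poly-D-lysine/laminin in N2 differentiation medium and exposed from day 0 at 7 concentrations; radial glia migration distance from sphere edge measured at 72 h on brightfield images, mean of four directions, vs DMSO.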

Test [12] is described as follows: IUF_NPC2b_neuronal_migration_120hr: Leibniz Research Institute for Environmental Medicine (IUF) 120-hour Neural Progenitor Cell Migration Assay for Neuron Migration (NPC2b) (AID 2284300). The procedure, abridged: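 Read-out is mean distance from sphere edge to each TUBB3-positive neuron at 120 h, expressed relative to radial glia migration distance and to DMSO baseline. Single 0.3 mm human NPC spheres differentiated on laminin under continuous compound exposure.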

Test [13] can be described thus: IUF_NPC3_neuronal_differentiation_120hr: Leibniz Research Institute for Environmental Medicine (IUF) 120-hour Neuronal Differentiation Assay (NPC3) (AID 2284301). The procedure, abridged:
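Human fetal (GW 16-19) neural progenitor spheres (0.3 mm) plated on poly-D-lysine/laminin in N2 differentiation medium, exposed 120 h at 37C with half-medium renewal day 3; 7 concentrations. TUBB3+ cells as % of Hoechst nuclei, CNN-identified; DMSO baseline.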

The nature of test [14]: IUF_NPC4_neurite_length_120hr: Leibniz Research Institute for Environmental Medicine (IUF) 120-hour Neuronal Morphology Assay for Neurite Length (NPC4) (AID 2284302). An outline of the steps: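 Human fetal neural progenitor spheres (0.3 mm) plated on poly-D-lysine/laminin in N2 differentiation medium, exposed from day 0 for 120 h with half-medium refresh at day 3, 37C. Mean neurite length (um) of TUBB3-positive neurons from skeletonized immunostaining images; DMSO ≤0.1%.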

Test [15] can be described thus: IUF_NPC4_neurite_area_120hr: Leibniz Research Institute for Environmental Medicine (IUF) 120-hour Neuronal Morphology Assay for Neurite Area (NPC4) (AID 2284305; active = hit-call score of the fitted dose curve at least 0.9, where 1 is the maximum). The procedure, abridged:
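Human fetal neural progenitor spheres (0.3 mm) plated on poly-D-lysine/laminin in N2 differentiation medium, exposed 120 h (7 concentrations, DMSO ≤0.1%, half-medium refresh day 3). Fixed, TUBB3 immunostained; mean neurite area per neuron by Omnisphero skeletonization.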

The nature of test [16]: IUF_NPC2-5_cytotoxicity_72hr: Cytotoxicity Assessment at 72 hours in the Leibniz Research Institute for Environmental Medicine (IUF) Neural Progenitor Cell Migration and Differentiation Assay for Cytotoxicity (NPC2-5) (AID 2284306; active = hit-call score of the fitted dose curve at least 0.9, where 1 is the maximum;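 note: LDH release into supernatant measured by resorufin fluorescence marking membrane damage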). An outline of the steps: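 Human fetal primary neural progenitor spheres (0.3 mm) plated on poly-D-lysine/laminin in N2 differentiation medium, exposed from day 0 at 37C. LDH-dependent resazurin-to-resorufin fluorescence in supernatant at 72 h; 7 concentrations, DMSO at most 0.1%.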

Test [17] can be described thus: IUF_NPC2-5_cytotoxicity_120hr: Cytotoxicity Assessment at 120 hours in the Leibniz Research Institute for Environmental Medicine (IUF) Neural Progenitor Cell Migration and Differentiation Assay (NPC2-5) (AID 2284307; active = hit-call score of the fitted dose curve at least 0.9, where 1 is the maximum;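 for AC50: LDH released into supernatant as membrane damage marker via resorufin fluorescence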). The procedure, abridged:
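Sphere plating starts differentiation and exposure together at day 0. Compound solution is half-replaced on day 3. At 120 h, medium supernatant is taken for an LDH membrane-integrity read based on resazurin reduction to resorufin fluorescence.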

The nature of test [18]: IUF_NPC2-5_cell_number_120hr: Cell Number Assessment at 120 hours in the Leibniz Research Institute for Environmental Medicine (IUF) Neural Progenitor Cell Migration and Differentiation Assay (NPC2-5) (AID 2284308).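 Note: count of Hoechst-stained nuclei in migration zone around plated human neural progenitor spheres.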 An outline of the steps: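 hNPC spheres, one per well, PDL/laminin, N2 medium, 37C, 5% CO2. Dosing day 0 → half-medium change with fresh compound day 3 → fix 120 h. Readout: Hoechst+ nuclei count, migration area; 7 concentrations plus solvent control.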

Test [19] can be described thus: IUF_NPC2-5_viability_120hr: Viability Assessment at 120 hours in the Leibniz Research Institute for Environmental Medicine (IUF) Neural Progenitor Cell Migration and Differentiation Assay (NPC2-5) (AID 2284312). An outline of the steps: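 Human fetal neural progenitor spheres (0.3 mm) plated on poly-D-lysine/laminin in N2 differentiation medium, exposed 120 h with half-medium refresh at day 3. Viability by alamar blue resazurin fluorescence; 7 concentrations, DMSO max 0.1%.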

Test [20] in a line: IUF_NPC1_cytotoxicity_72hr: Cytotoxicity Assessment at 72 hours in the Leibniz Research Institute for Environmental Medicine (IUF) Neural Progenitor Cell Proliferation Assay (NPC1) (AID 2284332; active = hit-call score of the fitted dose curve at least 0.9, where 1 is the maximum;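 note: rising LDH signal means more cytotoxicity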). An outline of the steps: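 Human fetal neural progenitor spheres (0.3 mm) in EGF/FGF proliferation medium, 37C, exposed 72 h without renewal. LDH release in supernatant read by resorufin fluorescence; gain of signal scored relative to dynamic range.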

Inconclusive results are not listed. The source made the active and inactive calls. Rule for the calls, unless noted: active = hit-call score of the fitted dose curve at least 0.9, where 1 is the maximum; inactive = score below 0.9.

Sequence of guinea pig Sigma Receptor, Non-selective Binding, SIGMAR1 (gene 100135589) (Q60492 whole entry, looked up): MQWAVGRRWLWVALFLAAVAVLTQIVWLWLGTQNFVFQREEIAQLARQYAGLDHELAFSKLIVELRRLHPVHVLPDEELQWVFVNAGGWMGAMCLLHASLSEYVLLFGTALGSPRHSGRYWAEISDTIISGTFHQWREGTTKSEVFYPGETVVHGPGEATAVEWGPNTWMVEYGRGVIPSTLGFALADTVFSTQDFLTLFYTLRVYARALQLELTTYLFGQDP
Sequence of Ratio of Nucleoli Translocation and Cytoplasm, AR (gene 367) (P10275 whole entry, looked up): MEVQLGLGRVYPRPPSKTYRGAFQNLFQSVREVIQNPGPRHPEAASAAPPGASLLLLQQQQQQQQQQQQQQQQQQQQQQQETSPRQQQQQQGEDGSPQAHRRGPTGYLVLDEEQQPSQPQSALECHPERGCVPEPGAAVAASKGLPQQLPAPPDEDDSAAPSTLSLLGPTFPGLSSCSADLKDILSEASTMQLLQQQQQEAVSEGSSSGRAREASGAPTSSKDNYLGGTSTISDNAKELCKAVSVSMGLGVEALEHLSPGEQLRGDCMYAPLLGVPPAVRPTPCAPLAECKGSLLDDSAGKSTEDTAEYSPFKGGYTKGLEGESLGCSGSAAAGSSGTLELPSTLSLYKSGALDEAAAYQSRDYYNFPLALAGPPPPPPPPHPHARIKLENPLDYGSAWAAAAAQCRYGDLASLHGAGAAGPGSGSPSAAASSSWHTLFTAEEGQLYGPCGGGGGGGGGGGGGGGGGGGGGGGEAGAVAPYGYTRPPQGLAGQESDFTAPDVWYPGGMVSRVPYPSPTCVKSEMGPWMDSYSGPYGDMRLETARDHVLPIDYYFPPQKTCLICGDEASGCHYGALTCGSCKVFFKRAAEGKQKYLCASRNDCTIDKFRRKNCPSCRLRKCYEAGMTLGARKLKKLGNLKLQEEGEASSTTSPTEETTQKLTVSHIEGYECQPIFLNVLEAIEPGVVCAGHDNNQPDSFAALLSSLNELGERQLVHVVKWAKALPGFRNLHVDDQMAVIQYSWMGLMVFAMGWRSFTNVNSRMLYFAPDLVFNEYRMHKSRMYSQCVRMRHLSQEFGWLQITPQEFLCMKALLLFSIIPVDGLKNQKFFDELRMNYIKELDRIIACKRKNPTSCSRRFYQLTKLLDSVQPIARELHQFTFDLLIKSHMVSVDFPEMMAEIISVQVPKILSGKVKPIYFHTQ
Sequence of Nucleoli Translocation, AR (gene 367) (P10275 whole entry, looked up): as above

For the compound `Cc1cc(C)c(S(=O)(=O)O)cc1N=Nc1cc(S(=O)(=O)O)c2ccccc2c1O`, the outcome in test [1], in test [2] and in test [3] was inactive.

One may read the AC50 as the midpoint of the concentration-response curve, whichever way the signal moves. Regarding `CN(C)CCC(c1ccc(Cl)cc1)c1ccccn1` (stereo not given), the results for the AC50 in test [4] and in test [5] were 3.21 µM (active) and 3.14 µM (active), respectively. The outcome in [6], in test [7], in test [8], in test [9], in test [10] and in [11] was inactive. Moreover, the compound was called inactive in test [12], in [13], in test [14], in [15], in test [16] and in test [17]. Moreover, the outcome in [18], in [19] and in [20] was inactive.

Take `NC(N)=Nc1nc(CSCCC(N)=NS(N)(=O)=O)cs1`: the call in [6], in [7], in [8], in test [9], in test [10] and in [11] was inactive. Further, the compound was classed as inactive in test [12], in test [13], in test [14], in test [15], in test [16] and in [17]. In addition, the call in test [18], in test [19] and in test [20] was inactive.

On to `CCCCCCCCCCCCCCCCCC[N+](C)(C)C`, for which the half-maximal activity concentration (AC50) in test [5] was 2.61 µM (active).

Consider `O=C(c1ccccc1)c1ccccc1O`, for which the result in [1], in [2] and in test [3] was inactive.

With `O=C(C(=O)c1ccccc1)c1ccccc1`, in test [4], the call was inactive.

As to `CO[Si](CCCNCCN)(OC)OC`, the outcome in test [1], in test [2] and in [3] was inactive.

Take `Oc1cccc2ccccc12`: the compound was classed as inactive in test [6], in [7], in [9], in test [10], in [11] and in test [12]. In addition, the compound was classed as inactive in [13], in test [14], in test [15], in [16], in test [18] and in test [19]. Besides, the compound was called inactive in test [20]. Also, the AC50 in test [8] is 2.44 µM (active); in test [17], 0.216 µM (active).

On to `CC[N+](CC)(CC(=O)Nc1c(C)cccc1C)Cc1ccccc1`, for which the concentration at half-maximal activity (AC50) in [4] is 3.49 µM (active); in [5], 12.7 µM (active).

The record behind these values is PubChem BioAssay (EPA / NIEHS).
